Reference: ChEMBL document CHEMBL1157539, “Thousands of chemical starting points for antimalarial lead identification” (Nature, 2010)
Where “and” joins values, the source holds several entries; their conditions need not be identical. Equal entries are not always repeated.

How the values were obtained:
Format in all cases: functional
Plasmodium falciparum [1] = assay: GSK_TCMDC: Inhibition of Plasmodium falciparum 3D7 in whole red blood cells, using parasite LDH activity as an index of growth. Test compounds present at 2uM
Plasmodium falciparum [2] = assay: GSK_TCMDC: Inhibition of Plasmodium falciparum Dd2 in whole red blood cells, using parasite LDH activity as an index of growth. Test compounds present at 2uM
HepG2 = assay: GSK_TCMDC: Percent inhibition of human HepG2 cell line. Test compounds present at 10uM.

SMILES | Inhibition (Plasmodium falciparum [1]) | Inhibition (Plasmodium falciparum [2]) | Inhibition (HepG2)
COc1ccc(CN2CCN(C(=O)c3cccs3)CC2)c(O)c1 | 97% | 2% | 7%
Cn1nc(-c2ccc(S(=O)(=O)N3CCC(CCN4CCC(c5c[nH]c6ccccc56)CC4)CC3)s2)cc1C(F)(F)F | 94% | 22% | 40%
N=C(Nc1cccc(Cc2ccccc2)n1)Nc1ncccn1 | 90% | 34% | 51%
COc1c(C2CCN(CCCCNC(=O)c3ccc(-c4ccc(Cl)cc4)c(OCC(N)=O)c3)CC2)ccc2c1CCCC2 | 97% | 11% | 43%
Cn1c(N=C2NC3(c4ccccn4)NC(=Nc4nc5ccccc5n4C)NC3(c3ccccn3)N2)nc2ccccc21.O=C(O)C(F)(F)F (centres undefined) | 99% | 44% | 12%
COc1ccc2nccc([C@@H](O)CN3CCC(NCc4cc5ccccc5[nH]4)CC3)c2n1.O=C(O)C(=O)O | 100% | 55% | 17%
Fc1cccc(Nc2nc(NCc3ccc4ccsc4c3)nc(Nc3cccc(F)c3)n2)c1 | 94% | 11% | 0%
O=C(/C=C/c1ccc(Cl)c(Cl)c1)NCCCCCN1CCC(c2c[nH]c3ccccc23)C(O)C1 (centres undefined) | 96% and 99% | 9% and 0% | 34% and 12%
CC(C)(CNCc1ccccc1)c1nc(-c2ccc(Cl)c(O)c2)c(-c2ccncc2)[nH]1.Cl | 100% | 99% | 77%
CNS(=O)(=O)Cc1ccc(Nc2nccc(Nc3cccc4c3cnn4C(=O)Nc3ccccc3)n2)cc1 | 89% | 5% | 45%
COc1ccc(NCCCNc2ccnc3ccccc23)cc1 | 88% | 17% | 34%
CC1(C)N=C(N)N=C(N)N1c1ccc(I)cc1.Cl | 92% | 1% | 16%
CN1CCN(c2ccc(Nc3c(C(N)=O)cnc4cc(-c5ccoc5)ccc34)cc2)CC1.Cl | 100% | 99% | 14%
CC(C)C(NC(=O)c1c(F)cccc1F)C(=O)Nc1ccc(Cc2nc3ccccc3s2)cc1 (centres undefined) | 86% | 55% | 0%
O=C(NCc1ccco1)c1ccc(S(=O)(=O)c2ccc(Cl)cc2)cc1 | 97% | 95% | 6%
CCNc1cc(C(=O)N[C@@H](Cc2ccccc2)[C@H](O)CNC2CCC(F)(F)CC2)c(F)c(N2CCCCS2(=O)=O)c1.O=CO | 100% | 97% | 0%
N#Cc1ccc(-c2ccc(C(=O)NCCCCN3CCC(c4ccc5c(c4OCc4ccccn4)CCCC5)CC3)cc2)cc1 | 96% | 39% | 37%
O=C(/C=C/c1ccc(Cl)c(Cl)c1)N1CCC(CCN2CCc3[nH]c4ccccc4c3C2)CC1.O=C(O)C(F)(F)F | 96% | 0% | 22%
CCCN(CCC)CCCNc1ccc(C(=O)Nc2ccc(OCC)cc2)cc1[N+](=O)[O-] | 89% | 2% | 7%
COc1ccc2c(c1)ncn2-c1cc(OCc2ccncc2Br)c(C(N)=O)s1 | 95% | 50% | 14%
Clc1cc(Cl)c2cc(CN[C@H]3CCC[C@@H]3CNc3nc4ccccc4[nH]3)[nH]c2c1 | 99% | 58% | 85%

SMILES | Inhibition (Plasmodium falciparum [1]) | Inhibition (Plasmodium falciparum [2]) | Inhibition (HepG2)
COc1ccc(CN2CCC(CNCCc3ccccc3Cl)CC2)cc1.O=C(O)C(F)(F)F | 87% | 17% | 36%
CC(C)COc1ccc(Cl)cc1Cc1ccc(-c2nc3ccc(C(F)(F)F)cc3[nH]2)o1 | 97% | 51% | 14%
Cc1cccc(N2CCN(C3CCC(NC(=O)c4cc5ccccc5[nH]4)CC3)CC2)c1C (centres undefined) | 100% | 21% | 49%
Cc1noc(-c2ccc(O)cc2O)c1-c1ccc2c(c1)OCCCO2 | 100% | 99% | 8%
Cl.Oc1cccc(Nc2ccnc3cc(-c4ccncc4)ccc23)c1 | 100% | 99% | 8%
Clc1ccc2c(NCc3ccccc3)ccnc2c1 | 100% | 100% | 40%
CCN(CC)CCN(Cc1ccc(-c2ccc(C(F)(F)F)cc2)cc1)C(=O)c1c[nH]c2ccc(Br)cc12 | 90% | 74% | 80%
O=C(CCc1c[nH]cn1)Nc1cccc(-c2cccc(-c3nc4ccccc4[nH]3)c2)c1 | 100% | 25% | 8%
CCOc1ccc2[nH]c(C)cc(=NN=Cc3ccccc3F)c2c1 | 100% | 99% | 0%
COc1cccc2c1CCN(CCN1CCC(NC(=O)c3ccc(-c4cccc(Cl)c4Cl)cc3)CC1)C2 | 100% | 38% | 47%
Cc1cc(NCC2CCN(CC3CCCCC3)C2)nc(Nc2ccc(Br)cc2)n1 (centres undefined) | 100% | 78% | 0%
Cc1ccc(-n2cc(CNCC3CCN(CCO)CC3)c(-c3ccc(F)cc3)n2)cc1 | 91% | 18% | 29%
CNc1ccc(CNCc2ccc(-c3ccc(-c4nc5cccc(C)c5[nH]4)s3)cc2)cc1.O=C(O)C(F)(F)F | 100% | 94% | 29%
Cl.c1cc(COc2ccc(C3=NCCN3)cc2)nc(COc2ccc(C3=NCCN3)cc2)c1 | 100% | 98% | 8%
Nc1nonc1-c1nc2c(-c3cccc(Cl)c3)nccc2n1CCCNC(=O)Cc1ccc(Cl)cc1 | 94% | 92% | 0%
CN(CCNCc1ccc(-c2cccc(-c3nc4ccccc4[nH]3)c2)cc1)S(C)(=O)=O.O=C(O)C(F)(F)F | 100% | 29% | 9%
CN(C(=O)c1cc2c(-c3cncnc3)cccc2[nH]1)c1ccccc1 | 92% | 99% | 1%
O=C(NC1CC1)c1ccc(N2CCCC(COc3ccccc3F)C2)nc1 (centres undefined) | 87% | 92% | 8%
CC(C)c1ccc(OCC(O)CN(CCN2CCOCC2)C(=O)Nc2ccc(Br)cc2)cc1.O=C(O)C(F)(F)F (centres undefined) | 98% | 44% | 6%
CC(C)(C)c1ccc(CN2CCC(CNC(=O)c3cc(-c4ccccc4F)cs3)C2)cc1.O=C(O)C(F)(F)F (centres undefined) | 100% | 98% | 46%
FC(F)(F)c1ccc2[nH]c(-c3ccc(-c4ccc(CNCCc5ccncc5)cc4)cc3)nc2c1.O=C(O)C(F)(F)F | 100% | 100% | 26%

SMILES | Inhibition (Plasmodium falciparum [1]) | Inhibition (Plasmodium falciparum [2]) | Inhibition (HepG2)
Cc1cccc(C)c1CNc1ccnc2cc(C#N)ccc12.Cl | 100% | 99% | 20%
Nc1nc2c(ncn2OC[C@H](CO)OCP(=O)(O)O)c(=O)[nH]1 | 94% | 61% | 5%
O=C(NCCCN1CCCCC1)c1ccc(Nc2nccc(Nc3ccc(Oc4ccccc4)cc3)n2)cc1 | 100% | 61% | 30%
CCc1c(CCNCCCCCCNC(C)Cc2ccc3c(c2CC)OCO3)ccc(OC)c1OC.Cl (centres undefined) | 100% | 64% | 100%
C[C@@H](C(N)=O)N1CCCCC1c1ccc(OCc2cccc(F)c2)cc1 (some centres undefined) | 84% | 96% | 79%
FC(F)(F)c1ccc2c(NN=Cc3cccc(Cl)c3)ccnc2c1 | 93% | 59% | 7%
CCOc1ccc2c(=NN=Cc3ccccc3F)cc(C)[nH]c2c1 | 100% | 77% | 0%
Cn1cc(CN2CCCC(COC(c3ccc(F)cc3)c3ccc(F)cc3)C2)cn1 (centres undefined) | 98% | 100% | 15%
CCc1cn2c3c(cc(C(=O)N[C@@H](Cc4cccc(Cl)c4)[C@H](O)CNC4CCCCC4)cc13)N(C)S(=O)(=O)CC2.O=CO | 97% | 98% | 12%
O=C(NCCCN1CCCC1=O)c1cnc(N2CCC(Oc3ccccc3)CC2)c(Cl)c1 | 97% | 93% | 7%
COc1cccc(-c2cnc(N)c(-c3nc4cc(Cl)c(F)cc4[nH]3)c2)c1 | 100% | 26% | 37%
CC(C)N1CCN(C(=O)c2ccc(CNCCCN3CCN(c4cccc(Cl)c4Cl)CC3)o2)CC1.Cl | 98% | 36% | 41%
Cc1cc(N[C@@H](CC(C)C)C(=O)Nc2ccccc2)nc(NCC2CCCCC2)n1.O=C(O)C(F)(F)F | 100% | 95% | 8%
FC(F)(F)c1ccc2[nH]ccc(=NN=Cc3ccccc3Cl)c2c1 | 100% | 83% | 0%
CCc1sc(-c2ccc(C(C)(C)C)cc2)nc1C(=O)NCCCN1CCCC1=O | 84% | 69% | 0%
O=C(/C=C/c1ccc(Cl)cc1)NCCCCCN1CCC(C(=O)Nc2ccc(Cl)cc2)CC1 | 99% | 0% | 27%
Cc1cccc(C)c1C1CCN(C2CCC(NC(=O)/C=C/c3ccccc3)CC2)CC1 (centres undefined) | 100% | 45% | 42%
CC1(C)NC(N)=NC(=N)N1OCc1ccc2ccccc2c1CON1C(=N)N=C(N)NC1(C)C | 96% | 12% | 8%
CN1CCC(NC(=O)c2cc(Oc3ccc4c(c3)CCN4C(=O)Nc3cccc(C(F)(F)F)c3)ccn2)CC1.O=C(O)C(F)(F)F | 92% | 17% | 16%
O=C(C=CC(=O)N1CCCCC1)NCc1ccccc1 | 100% | 0% | 6%
Cc1ccc(CNC(=O)[C@H](CCCN)Nc2nc(NCC3CCCCC3)ncc2C)cc1.O=C(O)C(F)(F)F | 92% | 5% | 1%
